Laboratory results published in PubChem BioAssay (NCI).
Compounds without any hit were thinned out: in the full panel of roughly 83,000, 20% have a hit.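 96-well plates, one dose, 48 hours. Percent growth reported; active if below 10.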 The source made the active and inactive calls.

Each molecule was assayed on NCI-H322M lung (assay: NCI-60 one-dose screen, 48 h (100 = growth as untreated, 0 = no growth, -100 = all killed)). Settings: 10 µM unless noted.

**Q.** Which growth does the source give for `O=S(=O)(NCCNc1nccc(-c2c(-c3cccc(O)c3)nc3occn23)n1)c1ccccc1` here?
**A.** 93.7% (inactive)

**Q.** For `NC(=NCCCOc1ccc(F)cc1)Nc1ccc(Cl)cc1`, which growth is on record?
**A.** 60.1% (inactive)

**Q.** `C#Cc1cccc(NC(=O)c2cccc(NC(=O)CCl)c2)c1` was tested. Which growth did it give?
**A.** 58.8% [8.25 µM] (inactive)

**Q.** How did the growth turn out when `CCN1Cc2nc3sc(C)c(C)c3c(=O)n2C=C1C` was run?
**A.** 69% (inactive)

**Q.** With `O=C1Nc2cc(-c3cccc([N+](=O)[O-])c3)ccc2/C1=C/c1ccc[nH]1` as the molecule, how does the growth read?
**A.** 58.3% (inactive)

**Q.** `C[C@H]1[C@H](C)CC[C@]2(C(=O)NCC#CCN3CCN(C)CC3)CC[C@]3(C)C(=CC[C@@H]4[C@@]5(C)Cc6c([nH]c7ccccc67)C(C)(C)[C@@H]5CC[C@]43C)[C@H]12` was tested. Which growth did it give?
**A.** 92.8% (inactive)

**Q.** For `COc1cc(/C=C/c2cc(O)c(C(C)=O)c(O)c2)cc2c1O[C@]1(C)CC[C@@H](O)C(C)(C)[C@H]1C2`, which growth is on record?
**A.** 76.2% (inactive)

**Q.** Which growth does the source give for `N#CC1=C(N)Oc2c(cnn2-c2ccc([N+](=O)[O-])cc2[N+](=O)[O-])C1c1ccccc1` (configuration not stated) here?
**A.** 97.7% (inactive)

**Q.** Which growth does the source give for `COc1ccc(C(=O)c2cc(C)c(OC)c(C)c2)c(OC)c1N(C(=O)CCl)C(=O)CCl` here?
**A.** 36.2% (inactive)

**Q.** `CCC(=O)Oc1ccc(/C(=C(\C)c2ccccc2)c2ccc(OCCN3CCCCC3)cc2)cc1` was tested. Which growth did it give?
**A.** 82% (inactive)

**Q.** `Cc1ccc(NC(=O)c2cc(-c3nc4ccccc4s3)c(=O)n(NS(=O)(=O)c3ccc(Cl)cc3)c2N)cc1` was tested. Which growth did it give?
**A.** 97.8% (inactive)

**Q.** For `O=C1Nc2ccc(F)cc2/C1=C\c1c(-c2ccccc2)nc2ccccn12`, which growth is on record?
**A.** 76.3% (inactive)
